Screening data (PubChem)
HT1080 IDH1KD tx – HT-1080 IDH1 knockdown cell toxicity (counter line) | AID 686971 | Potency, µM (highest dose often 46.1 µM), for inactives: at the top dose activity, negative = toxicity, hits mostly cytotoxic | HT-1080 IDH1 knockdown viability, ATP luminescence, 48 h | hit rate 2% among 360,000;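 also: potency is read from the fitted curve at half-maximal effect; 0% = DMSO wells and -100% = cell-free medium wells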
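Cytotoxicity counter-line: IDH1KD HT-1080, 48 h, CellTiter-Glo. Curves classed by r2, magnitude and activity.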
HT1080NT lethal – kills 2HG-producing HT-1080-NT fibrosarcoma cells. AID 686970. HT-1080-NT fibrosarcoma viability, CellTiter-Glo ATP luminescence, 48 h. Potency, µM (doses to about 46.1 µM), inactives show at the top dose activity, negative = less viability, most hits filed as cytotoxic. hit rate 1.6% among 360,000;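 also: NT is the 2HG producing partner of a matched IDH1 knockdown line; potency is read from the fitted curve at half-maximal effect; 0% = DMSO-treated cells and -100% = media-only wells without cells; nearly all actives have a fitted effect of over 55% in size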
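Viability of the 2HG-overproducing fibrosarcoma line after 48 hours of compound exposure at 37 degrees C was determined by luminescence with CellTiter-Glo, and concentration-effect curves were then fitted and categorized.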
DT40 TDP1 no CPT – qHTS for Inhibitors of human tyrosyl-DNA phosphodiesterase 1 (TDP1): qHTS in cells in absence of CPT; DT40 Tdp1-/- hTDP1 cells, no CPT, ATP luminescence, 48 h; Potency, µM (highest dose often 46.2 µM), without a hit: at the highest dose activity change, negative = growth inhibition, hits mostly inhibitors; hit rate 15% among 420,000; AID 686978, 2013; also: potency is read from the fitted curve at half-maximal effect; nearly all actives have a fitted effect of over 55% in size
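A cellular qHTS used chicken DT40 cells lacking endogenous Tdp1 but carrying stably transfected human TDP1. Compounds were applied without camptothecin, and cell growth kinetics were judged by ATP-dependent luminescence after ≥48 hr.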
IL1B secr inh – blocks inflammasome-driven IL-1 beta release | THP-1 LPS/ATP IL-1B secretion, AlphaLISA, 16 h; hits give low values | activity change, % at 57.5 µM | hit rate 4.7% among 360,000; in the data active = activity change below about -50%; inconclusive = mostly about -30% to -49%
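Secreted IL-1B measured by AlphaLISA bead assay after 16 h compound exposure of THP-1 cells; compounds (final up to 57.5 uM) added 1 h before LPS (250 ng/mL) and ATP (1.25 mM) stimulation; lower signal means less secretion.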
12-LOX inh – blocks human arachidonate 12S-lipoxygenase; Potency, µM (top dose mostly 108 µM), for inactives: at the top dose activity change, negative = inhibition, usual class: inhibitors; P18054; hit rate 1.1% among 580,000; purified 12hLO, xylenol orange hydroperoxide absorbance; also: potency is read from the fitted curve at half-maximal effect
Target sequence (P18054 whole entry, looked up): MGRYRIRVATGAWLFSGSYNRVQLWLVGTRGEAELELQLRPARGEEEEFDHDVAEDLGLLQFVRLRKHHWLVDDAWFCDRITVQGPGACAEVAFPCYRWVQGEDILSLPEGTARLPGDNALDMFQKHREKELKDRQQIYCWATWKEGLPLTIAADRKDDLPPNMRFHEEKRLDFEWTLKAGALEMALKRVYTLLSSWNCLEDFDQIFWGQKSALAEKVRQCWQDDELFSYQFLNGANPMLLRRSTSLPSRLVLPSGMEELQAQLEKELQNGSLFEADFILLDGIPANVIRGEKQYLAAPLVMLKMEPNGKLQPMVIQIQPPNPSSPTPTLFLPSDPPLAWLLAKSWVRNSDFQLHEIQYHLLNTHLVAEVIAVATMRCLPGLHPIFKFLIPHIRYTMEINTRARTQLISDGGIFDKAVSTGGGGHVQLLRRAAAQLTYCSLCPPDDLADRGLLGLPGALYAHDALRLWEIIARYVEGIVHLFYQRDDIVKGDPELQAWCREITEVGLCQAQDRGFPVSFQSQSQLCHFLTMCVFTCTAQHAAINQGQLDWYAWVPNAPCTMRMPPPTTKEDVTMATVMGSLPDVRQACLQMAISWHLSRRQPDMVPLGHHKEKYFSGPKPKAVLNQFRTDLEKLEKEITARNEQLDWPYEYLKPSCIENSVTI
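Purified human 12hLO at 150 nM in 25 mM Hepes, 0.01% Triton X-100, pH 7.0, preincubated 15 min at room temperature with compound. Reaction started with 40 uM arachidonic acid, 30 min at room temperature. Hydroperoxide measured by Fe-xylenol orange, 573/405 nm absorbance ratio.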
DT40 TDP1 CPT – DT40-hTDP1 cell growth loss with CPT. chicken DT40 Tdp1-/-;hTDP1 cells + 20 nM CPT, ATP luminescence, 48 h. Potency, µM (titrated, usually from 46.2 µM), for inactives: at the highest dose activity change, negative = growth inhibition, hits mostly inhibitors. hit rate 12% among 420,000. AID 686979; also: potency is read from the fitted curve at half-maximal effect; nearly all actives have a fitted effect of over 55% in size
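Chicken DT40 Tdp1-/- cells stably complemented with human TDP1 were seeded at 400 cells/well in medium containing 20 nM camptothecin, exposed to pin-transferred compounds, and grown at 37 °C for at least 48 hr. Viability was read as ATP luminescence.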
* hit, by the source's call; [ ] = dose if it differs, or a comment. The full list was thinned out, with hits kept by preference. Unless noted, calls follow the shape of the dose curve; as a rule, active = well fitted curve in the direction sought with a large enough effect; inconclusive = small, poorly fitted or top-dose-only effect, or another doubt; inactive = no such curve, though single readings can be large; an effect the other way counts as inactive or inconclusive. Unless noted, % is scaled to controls: 0 for no effect and ±100 for the full control effect.

What do the screens show for `O=C(c1c[nH]c2ncccc12)N1CCC(N2CCCC2)CC1`?
12-LOX inh: 29%[176 µM]

How did O=c1ccc2ccc(O)cc2o1 do in these assays?
HT1080 IDH1KD tx: inconclusive; HT1080NT lethal: 0%; DT40 TDP1 no CPT: -30%; IL1B secr inh: 44; 12-LOX inh: 9%; DT40 TDP1 CPT: -20%

What do the screens show for `O=C(Nc1ccc2snnc2c1)Nc1cccc2ccccc12`?
HT1080 IDH1KD tx: inconclusive; HT1080NT lethal: inconclusive; DT40 TDP1 no CPT: inconclusive; IL1B secr inh: -26; 12-LOX inh: -20%; DT40 TDP1 CPT: 23µM*

How did O=C(CC(=O)c1ccccc1)Nc1ccc(Cl)cc1 do in these assays?
HT1080 IDH1KD tx: inconclusive; HT1080NT lethal: -25%; DT40 TDP1 no CPT: inconclusive; IL1B secr inh: -77*; 12-LOX inh: 12%; DT40 TDP1 CPT: inconclusive

Results for O=C(O)c1cc(-n2c(/C=C\c3ccc(F)cc3)nc3ccccc3c2=O)ccc1Cl ?
DT40 TDP1 no CPT: 21µM*; 12-LOX inh: 7%; DT40 TDP1 CPT: 15µM*

Results for COc1ccc(C2=NN(C(=O)CN3CCc4ccccc4C3)C(c3ccco3)C2)cc1 (configuration not stated) ?
12-LOX inh: -22%

Results for CNS(=O)(=O)c1cccc(C(=O)OCC(=O)Nc2ccc(OC)cc2[N+](=O)[O-])c1 ?
HT1080 IDH1KD tx: 5%; HT1080NT lethal: 0%; DT40 TDP1 no CPT: 6.5µM*; IL1B secr inh: 7; 12-LOX inh: -19%; DT40 TDP1 CPT: 33µM*

How did Cc1ccc(S(=O)(=O)N2C[C@@H]3CCCC[C@@H]3[C@@H](C)[C@H]2c2cn(Cc3ccccc3)c3ccccc23)cc1 do in these assays?
HT1080 IDH1KD tx: -2%; HT1080NT lethal: -2%; DT40 TDP1 no CPT: 7.3µM*; IL1B secr inh: 5; 12-LOX inh: 9%; DT40 TDP1 CPT: 6.5µM*

Results for O=C(Nc1cccc(Cl)c1)N1CCOCC1 ?
HT1080 IDH1KD tx: -2%; HT1080NT lethal: -2%; DT40 TDP1 no CPT: 26%; IL1B secr inh: -29; 12-LOX inh: 0%; DT40 TDP1 CPT: -9%

Results for COC(=O)C1=CN(Cc2ccccc2)C=C(C(=O)OC)C1c1cc(F)ccc1F ?
HT1080 IDH1KD tx: -22%; HT1080NT lethal: -16%; DT40 TDP1 no CPT: inconclusive; IL1B secr inh: -23; 12-LOX inh: 85%; DT40 TDP1 CPT: -19%

Results for COc1ccc(-c2cc(C(F)(F)F)n3nc(C(=O)NCCN4CCOCC4)cc3n2)cc1 ?
HT1080 IDH1KD tx: -7%; HT1080NT lethal: 1%; DT40 TDP1 no CPT: inconclusive; IL1B secr inh: -18; 12-LOX inh: -6%; DT40 TDP1 CPT: inconclusive

How did CCCCOCCCNC(=O)C[C@H]1C[C@@]2(C(=O)OC)C(=C[C@H](COCc3ccccc3)O[C@@H]2C)N(CCC2=CCCCC2)C1=O do in these assays?
12-LOX inh: -21%

Results for Cc1ccc(C(=O)Nc2ccccc2N2CCCCC2)cc1[N+](=O)[O-] ?
HT1080 IDH1KD tx: 2%; HT1080NT lethal: 10%; DT40 TDP1 no CPT: 16µM*; IL1B secr inh: 79; 12-LOX inh: -17%; DT40 TDP1 CPT: inconclusive

Results for CCc1ccc(S(=O)(=O)NCc2nc3cccnc3n2Cc2cccc(OC)c2)cc1 ?
DT40 TDP1 no CPT: inconclusive; 12-LOX inh: -8%; DT40 TDP1 CPT: inconclusive

Results for Cc1ccc(S(=O)(=O)N2CCC3(CC2)SCC(=O)N3Cc2ccco2)cc1 ?
12-LOX inh: 14µM*

What do the screens show for `Cc1ccccc1-c1noc(-c2ccc(N3CCCCC3)c([N+](=O)[O-])c2)n1`?
DT40 TDP1 no CPT: 12µM*; 12-LOX inh: -18%; DT40 TDP1 CPT: inconclusive

How did O=C(Nc1ccccc1)c1ccc[n+](Cc2ccc([N+](=O)[O-])cc2)c1 do in these assays?
HT1080 IDH1KD tx: 5%; HT1080NT lethal: 5%; DT40 TDP1 no CPT: 2%; IL1B secr inh: -59*; 12-LOX inh: 2%; DT40 TDP1 CPT: 0%

What do the screens show for `COc1cccc(-c2cccc(COc3cnc4c(ccn4CC(=O)O)c3)c2)c1F`?
12-LOX inh: 50µM*

Results for Cc1cc(C(F)(F)F)nn1Cc1ccc(C(=O)NCc2ccco2)o1 ?
HT1080 IDH1KD tx: inconclusive; HT1080NT lethal: -1%; DT40 TDP1 no CPT: 13µM*; IL1B secr inh: -19; 12-LOX inh: 4%; DT40 TDP1 CPT: 16µM*

Results for CN(C)C(=O)c1cn(-c2ccccc2)nc1-c1cccc([N+](=O)[O-])c1 ?
HT1080 IDH1KD tx: 9%; HT1080NT lethal: 11%; DT40 TDP1 no CPT: -18%; IL1B secr inh: -16; 12-LOX inh: 0%; DT40 TDP1 CPT: 2%

How did COc1cc(C(=O)Nc2ccc3oc(-c4ccc(C)c(Br)c4)nc3c2)cc(OC)c1OC do in these assays?
DT40 TDP1 no CPT: 8.2µM*; 12-LOX inh: -16%; DT40 TDP1 CPT: 21µM*

Results for COC(=O)c1c(NC(=O)c2ccc(N(C)S(=O)(=O)c3ccc(C)cc3)cc2)sc2c1CCCC2 ?
HT1080 IDH1KD tx: 17%; HT1080NT lethal: 1%; DT40 TDP1 no CPT: inconclusive; IL1B secr inh: 3; 12-LOX inh: 0%; DT40 TDP1 CPT: -16%

How did O=C(O)c1cc(N2N=C(C(F)(F)F)/C(=C/C=C/c3ccco3)C2=O)ccc1Cl do in these assays?
HT1080 IDH1KD tx: -1%; HT1080NT lethal: -4%; DT40 TDP1 no CPT: 18µM*; IL1B secr inh: 16; 12-LOX inh: 5.6µM*; DT40 TDP1 CPT: inconclusive

What do the screens show for `CN(C(=O)COC(=O)c1c2c(nc3ccccc13)/C(=C/c1cccc([N+](=O)[O-])c1)CCC2)C1CCS(=O)(=O)C1` (configuration not stated)?
HT1080 IDH1KD tx: 5.8µM*; HT1080NT lethal: inconclusive; DT40 TDP1 no CPT: 5.2µM*; IL1B secr inh: 0; 12-LOX inh: -29%; DT40 TDP1 CPT: 3.3µM*
